Results published in PubChem BioAssay AID1159580 (chemical genetic matrix, 2015).
Out of some 5,500 compounds screened, about 2,000 (36%) were called active. Roughly 18% stayed inconclusive and do not appear here. Rule as the data show it: active = normalized growth mostly below about 0.91 (no sharp cut-off); inconclusive = no clear call, values can overlap the other calls; inactive = mostly above about 0.92. The list shows a part of the results.

Experiment: chemical genetic growth profiling, strain panel (AID 1159580);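 also: tested at 20 µM; growth read once vehicle control cultures reached saturation at 30 °C; 1 = growth at the plate median or of vehicle wells; lower values mean less growth of the strain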
Settings: S. cerevisiae deletion strains, growth OD
[1] = locus YAL040C, strain CLN3, hits give low values
[2] = locus YCL061C, strain MRC1 (second series), hits give low values
[3] = locus YDR363W, strain ESC2, hits give low values
[4] = locus YER002W, strain NOP16, hits give low values
[5] = locus YNL175C, strain NOP13, hits give low values
[6] = locus YNL197C, strain WHI3, hits give low values
[7] = locus YNL224C, strain SQS1, hits give low values
[8] = locus YOR083W, strain WHI5 (second series), hits give low values

Measured: normalized growth

CC(C)C[C@H](N)CSSC[C@@H](N)CC(C)C
inactive: [1] 0.965 | [2] 1.01 | [3] 1 | [4] 1.02 | locus YJR075W, strain HOC1, hits give low values 1 | locus YMR307W, strain GAS1, hits give low values 1.01 | locus YNL128W, strain TEP1, hits give low values 1.01 | [5] 1.01 | [6] 1.01 | [7] 1 | [8] 1.03 | locus YPL241C, strain CIN2, hits give low values 1.01

c1ccc(-c2ccccn2)nc1
inactive: [1] 0.974 | [2] 0.975 | [3] 1.02 | [4] 0.966 | locus YGR078C, strain PAC10, hits give low values 0.977 | locus YMR263W, strain SAP30, hits give low values 1 | locus YNL153C, strain GIM3, hits give low values 0.942 | [5] 0.987 | [6] 0.95 | [7] 0.991 | locus YNL322C, strain KRE1, hits give low values 1.03 | [8] 0.972

c1ccc(-c2nnc(-c3ccccn3)nc2-c2ccccc2)cc1
inactive: locus YBL105C, strain PKC1, hits give low values 0.945 | locus YBR135W, strain CKS1, hits give low values 0.937 | locus YBR136W, strain MEC1, hits give low values 0.904 | locus YBR160W, strain CDC28, hits give low values 0.944 | locus YDL017W, strain CDC7, hits give low values 0.946 | locus YDL028C, strain MPS1, hits give low values 0.896 | locus YDL101C, strain DUN1, hits give low values 0.957 | locus YDL108W, strain KIN28, hits give low values 0.917 | locus YDL214C, strain PRR2, hits give low values 0.814 | locus YDR226W, strain ADK1, hits give low values 0.924 | locus YDR477W, strain SNF1, hits give low values 0.748 | locus YER123W, strain YCK3, hits give low values 0.704 | locus YER133W, strain GLC7, hits give low values 0.783 | locus YFR003C, strain YPI1, hits give low values 0.943 | locus YFR019W, strain FAB1, hits give low values 0.796 | locus YGR040W, strain KSS1, hits give low values 0.748 | locus YGR052W, strain FMP48, hits give low values 0.641 | locus YHR082C, strain KSP1, hits give low values 0.655 | locus YHR205W, strain SCH9, hits give low values 0.689 | locus YIL147C, strain SLN1, hits give low values 0.893 | locus YJL128C, strain PBS2, hits give low values 0.871 | locus YJL157C, strain FAR1, hits give low values 0.74 | locus YJR066W, strain TOR1 (second series), hits give low values 0.663 | locus YJR066W, strain TOR1, hits give low values 0.565 | locus YKL067W, strain YNK1, hits give low values 0.792 | locus YML070W, strain DAK1, hits give low values 0.78 | locus YMR001C, strain CDC5, hits give low values 0.903 | locus YNL006W, strain LST8, hits give low values 0.932 | locus YNL020C, strain ARK1, hits give low values 0.746 | locus YNL161W, strain CBK1, hits give low values 0.938 | locus YNL183C, strain NPR1, hits give low values 0.655 | locus YNL222W, strain SSU72, hits give low values 0.914 | locus YOL136C, strain PFK27, hits give low values 0.861 | locus YOR231W, strain MKK1, hits give low values 0.631 | locus YOR329C, strain SCD5, hits give low values 0.921 | locus YPL031C, strain PHO85, hits give low values 0.774 | locus YPL153C, strain RAD53, hits give low values 0.695 | locus YPL209C, strain IPL1, hits give low values 0.931 | locus YPR025C, strain CCL1, hits give low values 0.927 | locus YPR106W, strain ISR1, hits give low values 0.919 | locus YPR111W, strain DBF20, hits give low values 0.885
active: locus YAR019C, strain CDC15, hits give low values 0.857 | locus YDL132W, strain cdc53, hits give low values 0.856 | locus YDR052C, strain DBF4, hits give low values 0.908 | locus YDR054C, strain cdc34, hits give low values 0.845 | locus YFL009W, strain cdc4, hits give low values 0.812 | locus YFL029C, strain CAK1, hits give low values 0.806 | locus YFR028C, strain CDC14, hits give low values 0.871 | locus YGR092W, strain DBF2, hits give low values 0.473 | locus YHR030C, strain SLT2, hits give low values 0.531 | locus YHR079C, strain IRE1, hits give low values 0.487 | locus YJL095W, strain BCK1, hits give low values 0.47 | locus YJR016C, strain ILV3, hits give low values 0.83 | locus YKL048C, strain ELM1, hits give low values 0.683 | locus YKL101W, strain HSL1, hits give low values 0.716 | locus YKL193C, strain SDS22, hits give low values 0.867 | locus YKL203C, strain TOR2, hits give low values 0.652 | locus YLR113W, strain HOG1, hits give low values 0.581 | locus YLR133W, strain CKI1, hits give low values 0.676 | locus YLR403W, strain SFP1, hits give low values 0.631 | locus YMR205C, strain PFK2 (second series), hits give low values 0.734 | locus YMR277W, strain FCP1, hits give low values 0.871 | locus YNL207W, strain RIO2, hits give low values 0.813 | locus YNL307C, strain MCK1 (second series), hits give low values 0.623 | locus YOL078W, strain AVO1, hits give low values 0.859 | locus YOR061W, strain CKA2, hits give low values 0.662 | locus YOR119C, strain RIO1, hits give low values 0.57 | locus YPL204W, strain HRR25, hits give low values 0.661 | locus YPL256C, strain CLN2, hits give low values 0.545 | strain NNK1, hits give low values 0.814 | strain TSCII, hits give low values 0.842
